The text below walks through data of publication PMC4336329 (PLoS ONE, 2015).

In all, about 310,000 compounds went through this assay and about 14,000 (4.5%) showed an effect of 50% or more. Effects have a minus sign here. The full list was thinned out, with strong results kept by preference.
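Also: peak tail current of the secondary pulse compared with the same well before compound.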

The target in the assay is human ether-à-go-go-related gene (hERG) potassium channel (human, UniProt Q12809). Put plainly: primary screen, population patch clamp on CHO cells stably expressing hERG; higher = less effect of the substance.
human ether-à-go-go-related gene (hERG) potassium channel, sequence (Q12809 whole entry, looked up): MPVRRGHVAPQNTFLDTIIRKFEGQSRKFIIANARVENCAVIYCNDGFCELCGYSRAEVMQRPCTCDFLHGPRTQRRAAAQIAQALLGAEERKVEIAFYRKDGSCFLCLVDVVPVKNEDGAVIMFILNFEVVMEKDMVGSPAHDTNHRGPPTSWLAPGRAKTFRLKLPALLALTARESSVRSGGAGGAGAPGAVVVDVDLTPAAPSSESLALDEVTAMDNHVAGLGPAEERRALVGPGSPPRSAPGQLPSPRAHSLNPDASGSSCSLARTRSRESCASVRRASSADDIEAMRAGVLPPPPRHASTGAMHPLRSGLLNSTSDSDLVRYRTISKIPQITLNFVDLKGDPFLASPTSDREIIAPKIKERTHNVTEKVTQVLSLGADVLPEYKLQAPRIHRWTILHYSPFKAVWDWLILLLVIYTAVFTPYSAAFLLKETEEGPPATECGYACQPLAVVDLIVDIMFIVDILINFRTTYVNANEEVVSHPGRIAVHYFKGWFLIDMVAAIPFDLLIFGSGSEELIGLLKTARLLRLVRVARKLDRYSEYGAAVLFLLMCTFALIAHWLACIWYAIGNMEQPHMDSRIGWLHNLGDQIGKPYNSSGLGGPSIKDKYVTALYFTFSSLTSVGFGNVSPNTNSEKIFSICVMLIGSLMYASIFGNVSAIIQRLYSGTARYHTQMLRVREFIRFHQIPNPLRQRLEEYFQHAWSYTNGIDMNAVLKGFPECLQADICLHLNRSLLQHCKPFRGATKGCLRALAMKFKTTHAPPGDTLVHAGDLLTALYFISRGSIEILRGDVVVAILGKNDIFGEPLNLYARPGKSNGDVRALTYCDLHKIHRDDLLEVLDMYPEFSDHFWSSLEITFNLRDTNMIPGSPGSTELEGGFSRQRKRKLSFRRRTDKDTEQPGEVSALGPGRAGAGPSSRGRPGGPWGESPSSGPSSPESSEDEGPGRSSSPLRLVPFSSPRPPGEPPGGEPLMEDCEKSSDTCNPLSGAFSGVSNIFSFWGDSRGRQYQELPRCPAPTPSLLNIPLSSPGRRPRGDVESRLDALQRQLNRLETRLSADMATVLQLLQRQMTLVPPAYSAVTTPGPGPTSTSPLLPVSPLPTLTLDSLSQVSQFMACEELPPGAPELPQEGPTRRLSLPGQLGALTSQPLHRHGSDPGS
As for `NC(=S)N/N=C\c1c(OCc2ccccc2Cl)ccc2ccccc12`, the “hERG current change (%, negative = inhibition) at 10uM” value turned out to be -2.61%.
In the case of `Br.Cn1c(=N)n(CC(=O)c2ccc(Cl)c(Cl)c2)c2ccccc21`, the “hERG current change (%, negative = inhibition) at 10uM” value was -64.1%.
Take `CCCCC(=O)Nc1cc(C)c2c(=O)oc3ccccc3c2n1`: the “hERG current change (%, negative = inhibition) at 10uM” value is recorded as 4.39%.
With `Cc1ccc(Nc2c(-c3ccccn3)nc3cc(C)ccn23)cc1`, the “hERG current change (%, negative = inhibition) at 10uM” value is -48.1%.
With `N#Cc1nc(COc2ccccc2)oc1N1CCN(Cc2ccccc2)CC1`, the “hERG current change (%, negative = inhibition) at 10uM” value turned out to be -21.9%.
For the compound `CCOc1ccc(S(=O)(=O)Nc2ccc(C(=O)NCCCN3CCCC3=O)cc2)cc1`, the “hERG current change (%, negative = inhibition) at 10uM” value is listed as 0.2%.
`O=C1CCc2cc(S(=O)(=O)NCc3ccccc3Cl)ccc2N1`: the “hERG current change (%, negative = inhibition) at 10uM” value is reported as -23.4%.
For the compound `Br.CCn1c(=N)n(CC(=O)c2ccc(Cl)c(Cl)c2)c2ccccc21`, the “hERG current change (%, negative = inhibition) at 10uM” value is reported as -51.4%.
On to `O=C(c1cc(=O)[nH]c2ccccc12)N1CCc2ccccc2C1`, for which the “hERG current change (%, negative = inhibition) at 10uM” value is on record as 11%.
Take `CCC/C=N/Nc1nnc(Cc2ccc(OC)c(OC)c2)c(=O)[nH]1`: the “hERG current change (%, negative = inhibition) at 10uM” value is 27.2%.
Turning to `CC1CCCN(C(=O)COc2ccc(-c3ccccc3)cc2)C1` (stereo not shown), the “hERG current change (%, negative = inhibition) at 10uM” value is given as -35.5%.
`O=C1CN(c2nc(-c3ccccc3)c3cc(Cl)ccc3n2)c2ccccc2N1`: the “hERG current change (%, negative = inhibition) at 10uM” value is 13.1%.
The value for `CCOC(=O)c1[nH]c2ccc(OC)cc2c1NC(=O)CN1CCc2ccccc2C1` was -12.4%; that for `CC1Cc2nc(SCC(=O)N3CCCC3)n(C)c(=O)c2S1` (stereo not shown) was -7.79%; that for `CC1CCCC(C)N1CC(O)COCC1COc2ccccc2O1.Cl` (stereo not shown) was -15.8%.
As to `CN(NS(=O)(=O)c1ccc(Br)cc1)c1nc(C(F)(F)F)nc2ccccc12`, the “hERG current change (%, negative = inhibition) at 10uM” value was determined as 12.2%.
The value for `OCCC1CN(Cc2nc3c(s2)CCCC3)CCN1Cc1ccccc1` (stereo not shown) was -22.5%; that for `CCc1noc(C)c1C(=O)Nc1ccc(C)c(S(=O)(=O)N2CCCCCC2)c1` was -45.6%.
As to `CCOc1ccc(C(=O)Nn2cnnc2)cc1`, the “hERG current change (%, negative = inhibition) at 10uM” value is given as 2.29%.
Turning to `O=C(NCc1ccccc1)C1=C[C@@H](c2coc3ccccc3c2=O)C[C@@H](OCCCCO)O1`, the “hERG current change (%, negative = inhibition) at 10uM” value is reported as -83.1%.
The value for `O=C(Cn1ccc([N+](=O)[O-])n1)Nc1nc2ccccc2s1` was -45.8%.
Take `COc1ccccc1C(=O)NCC(=O)NC(C)c1ccc(-n2ccnc2)cc1` (stereo not shown): the “hERG current change (%, negative = inhibition) at 10uM” value is given as -66.4%.
For `CCOC(=O)C1CCN(Cc2cc(=O)oc3cc(C)ccc23)CC1`, the “hERG current change (%, negative = inhibition) at 10uM” value was determined as -47.8%.
`O=C(NCc1ccc(F)cc1)C(=O)NCC1OCCN1C(=O)c1ccc(Cl)cc1` (stereo not shown): the “hERG current change (%, negative = inhibition) at 10uM” value came to -43.2%.
The value for `CC(CN(C)Cc1ccccc1)OC(=O)c1cccs1.Cl` (stereo not shown) was -10.5%.
The value for `COc1cccc(-c2nnc(SCC3CNC(=O)O3)n2-c2ccc(Cl)cc2)c1` (stereo not shown) was 8.33%; that for `CC(=O)N1CCN(c2ccccc2NC(=O)c2cc3ccccc3o2)CC1` was -49.8%; that for `CCOc1ccc(NC(=O)N2C[C@H]3C[C@@H](C2)c2cccc(=O)n2C3)cc1` was 8.54%.
In the case of `CCOC(=O)N1CCC(NC(=O)c2cc(C(=O)Nc3ccc(S(=O)(=O)N4CCCCC4)cc3)ccc2CO)CC1`, the “hERG current change (%, negative = inhibition) at 10uM” value is reported as 34.2%.
The value for `COc1ccccc1C(CC(=O)Nc1ccc(Cl)cc1)c1ccc(OC(C)C)cc1` (stereo not shown) was 1.17%; that for `COc1cc(CNCc2ccccn2)ccc1OCc1ccc(Cl)c(Cl)c1.Cl` was -51.2%; that for `CNC(=O)C(C)N1c2cccc3cccc(c23)S1(=O)=O` (stereo not shown) was 22.3%.
With `CCOCC(=O)Nc1ccc([N+](=O)[O-])cc1C`, the “hERG current change (%, negative = inhibition) at 10uM” value was found to be 5.75%.
On to `O=C(c1cc(-c2ccc(O)cc2)on1)N1CCN(c2ccc(F)cc2)CC1`, for which the “hERG current change (%, negative = inhibition) at 10uM” value was -23.6%.
On to `CCn1cc(C(=O)NCCCN2CCC(C)CC2)c(=O)c2cc(S(=O)(=O)N(C)C3CCCCC3)ccc21`, for which the “hERG current change (%, negative = inhibition) at 10uM” value is on record as -80%.
Turning to `CCCn1cc(NC(=O)c2cc(-c3ccccc3)on2)cn1`, the “hERG current change (%, negative = inhibition) at 10uM” value came to -21.5%.
The value for `O=[N+]([O-])c1cc(C(F)(F)F)ccc1NC1CCN(Cc2ccccc2)C1` (stereo not shown) was -66.6%.
As to `CCCn1c(-c2cccc([N+](=O)[O-])c2)nc2c1c(=O)[nH]c(=O)n2Cc1ccccc1`, the “hERG current change (%, negative = inhibition) at 10uM” value is on record as -66.4%.
Consider `CCOC(=O)CN1C(=O)SC(Nc2ccc(C)cc2)C1=O` (stereo not shown), for which the “hERG current change (%, negative = inhibition) at 10uM” value is given as 27.1%.
Take `O=C(CCc1ccccc1)Nc1ccnn1C1CCN(Cc2ccc(OCCO)cc2)CC1`: the “hERG current change (%, negative = inhibition) at 10uM” value is recorded as -65.3%.
Take `COc1ccc(CN2CCc3ccccc3C2)c(OC)c1`: the “hERG current change (%, negative = inhibition) at 10uM” value is -28.4%.
For the compound `CCCN(C(=O)CSCc1ccccc1C)c1c(N)n(Cc2ccccc2)c(=O)[nH]c1=O`, the “hERG current change (%, negative = inhibition) at 10uM” value was -4.64%.
Take `C[N+](C)(C)CC(=O)Nc1ccc(Cl)cc1C(=O)c1ccccc1.[Br-]`: the “hERG current change (%, negative = inhibition) at 10uM” value is recorded as 21.4%.
